ALR H2O2 inh = inhibitors of human sulfhydryl oxidase ALR; P55789; purified ALR, DTT oxidation, H2O2 HRP-luminol luminescence; inhibition, % (no concentration beside the values); 3.8% of 290,000 active; AID 485317;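 active = mean replicate inhibition above about 79%, with every replicate also reaching it, limit read from the data; inconclusive = only one of the two criteria met; inactive = mean below limit and not every replicate reaching it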
GC-A act = GC-A (human) enzyme activation; 0.14% of 370,000 active; P16066; activation, % at 10 µM; AID 1671463; HEK293 GC-A cells, cGMP TR-FRET, EC30 ANP; 0% at EC30 ANP, 100% saturating ANP; in the data active = activation above about 40%
HDAC3 inh = inhibitors of human histone deacetylase 3 | recombinant HDAC3, fluorogenic peptide/trypsin coupled, fluorescence | inhibition, % at 8.3 µM | 0.15% of 320,000 active | AID 2718; in the data active = inhibition above about 26%, passing the limit was not always enough; inconclusive = no clear call, values can overlap the other calls
NPR2 activator = GC-B (human) receptor activation | P20594 | HEK293-GC-B cells, CNP EC30, cGMP TR-FRET; 0% at EC30 CNP, 100% saturating CNP | activation, % at 10 µM | 0.11% of 370,000 active | AID 1920062;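 active = activation at 10 µM reaching about 35% in either raw or pattern-adjusted values, limit read from the data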
Active calls of the source: *; ? = inconclusive; nt = not tested or not shown; ! = not active in a repeat. This is one part of a sample in which hits are shown more often than they occur.

SMILES	ALR H2O2 inh	GC-A act	HDAC3 inh	NPR2 activator
CCOC(=O)N1CCC(N2C(=O)c3cc(C(=O)NC4CCCCC4)ccc3C2O)CC1 (centres undefined)	94*	nt	3	nt
Cc1cccc(NC(=O)c2cccc(N3C(=O)C4C5C=CC(C6CC56)C4C3=O)c2)c1 (centres undefined)	89*	1	-3	-2
S=C(NCC1CCCO1)N1CCN(c2ccccc2)CC1 (centres undefined)	98*	-3	0	4
CCOC(=O)c1sc(NC(=O)CCN2CCN(CC)CC2)c(C(=O)OCC)c1C	96*	3	0	-14
Cc1ccc(S(=O)(=O)N2CCCCC2C(=O)O)s1 (centres undefined)	-16	6	2	3
COc1cc(/C=C2\C(=O)ON=C2c2ccccc2)cc(Br)c1O	nt	15	2	5
CC1(C)C(CSc2nc3ccccc3[nH]2)C1(Cl)Cl (centres undefined)	-1	-4	2	3
COc1ccccc1C1NC(=O)NC(C)=C1C(=O)OC1CCC(C)CC1 (centres undefined)	-8	-2	1	-5
CCOC(=O)c1c(NC(=O)CSc2nnc(-c3ccc(OC)cc3)o2)sc2c1CCC2	0	-2	-2	-11
CC(=O)C1=C(C)N(Cc2ccc(Br)cc2)C(=S)NC1c1ccc(F)cc1 (centres undefined)	nt	-2	nt	-2
CC(C)(C)N(Cc1cn(Cc2ccccc2)nn1)S(=O)(=O)c1ccc(F)cc1Br	nt	2	nt	1
Nn1c(Cc2ccccc2)n[nH]c1=S	95*	-3	1	6
Cc1ccc(-n2nc3cc(C)c(NC(=S)NC(=O)/C=C/c4ccco4)cc3n2)cc1	86*	5	2	-4
O=C(COC(=O)Cn1cc(C(F)(F)F)ccc1=O)Nc1ccc(Br)cc1F	nt	0	nt	0
COc1ccccc1C1NC(=O)NC(C)=C1C(=O)OCC1CCCCC1 (centres undefined)	nt	-4	nt	-3
Clc1ccc(OCCSc2ncccn2)cc1	11	55*	-2	-7
Cc1ccc(C2Nc3ccccc3NC3=C2C(=O)CC(C)(C)C3)c(O)c1 (centres undefined)	63	-10	-2	0
Cc1c(NC(=O)c2ccc(=O)oc2)c(=O)n(-c2ccccc2)n1C	88*	0	7	-3
CN(C)c1ccc2c(c1)Sc1cc(N(C)C)ccc1N2C(=O)c1ccccc1	22	-15	-3	-33
O=S(=O)(c1ccc(F)cc1)N1CCN(Cc2cc3c(cc2Br)OCCO3)CC1	-2	-8	-2	-2
Cc1cc(C)nc(NS(=O)(=O)c2ccc(NC(=O)COc3ccccc3)cc2)n1	99*	-6	4	-1
Cc1nn(Cc2ccccc2)c2c1C(c1cccnc1)C(C#N)=C(N)O2 (centres undefined)	95*	-5	-6	4
O=C(Nc1ccnn1C1CCN(CCCc2ccccc2)CC1)c1cccc(F)c1	3	0	4	-3
O=C(O)c1ccccc1NC(c1ccccc1)c1ccc(Cl)cc1 (centres undefined)	91*	23	0	0
COc1ccc(NC(=O)C2CCCN2S(=O)(=O)c2cccc3nsnc23)c(OC)c1 (centres undefined)	1	nt	2	nt
SMILES	ALR H2O2 inh	GC-A act	HDAC3 inh	NPR2 activator
CC(=O)c1c(C)[nH]c(C(=O)CSc2nc3ccc(C)cc3[nH]2)c1C	97*	-6	-3	1
Cc1ccc(CN(C(=O)c2cccs2)C2CCS(=O)(=O)C2)cc1 (centres undefined)	-8	-8	-1	-7
COc1ccc(-n2c(SCC(=O)NC3CCCCCC3)nnc2-c2ccncc2)cc1	nt	-2	nt	-2
C=CCn1c(SCc2ccc(C(=O)O)cc2)nc2sc(C)c(C)c2c1=O	99*	-2	-8	-1
O=[N+]([O-])c1ccccc1-c1cc(-c2cc(Cl)ccc2O)n[nH]1	99*	-15	7	-10
O=C1OCC(CO)(CO)N=C1NNc1cc(Cl)ccc1Cl	99*	3	6	8
CC1C/C(=N/NC(=O)c2cccc(F)c2)c2ccc(O)cc2C1 (centres undefined)	99*	4	13	-4
O=c1c2sccc2nc(SCc2cc(=O)n3cc(Cl)ccc3n2)n1Cc1ccccn1	88*	2	2	6
COc1ccc(-c2nc(CS(=O)CC(=O)NCc3ccc4c(c3)OCO4)c(C)o2)cc1 (centres undefined)	99*	0	1	-4
CC/C(=N\NS(=O)(=O)c1ccc(C)cc1)c1ccco1	98*	1	16	8
COc1ccc(C(=O)/C=C/c2ccc(O)cc2)cc1	98*	1	2	-5
NC(=O)c1ccc(NC(=O)CSc2cn(CC(=O)N3CCOCC3)c3ccccc23)cc1	99*	0	-5	-2
COc1ccc2[nH]cc(CCNS(=O)(=O)c3ccccc3)c2c1	95*	2	2	3
Cc1c(C(=O)N2CC3(CC(c4cccc(NC(=O)[C@H]5CCC(=O)N5)c4)=NO3)C[C@@H]2C(N)=O)cc([N+](=O)[O-])cc1[N+](=O)[O-] (some centres undefined)	nt	2	5	5
O=C(O)c1ccc2c(c1)C(=O)N(Cc1ccc3c(c1)OCO3)C2=O	87*	1	5	4
O=C(O)c1ccccc1NC1CCCCC1NS(=O)(=O)c1ccccc1 (centres undefined)	nt	2	nt	2
O=C(NN1CCN(Cc2ccccc2Cl)CC1)c1ccc(Br)cc1	7	-1	-7	-3
COc1ccc(CNC(=O)c2cccc3c(-c4cccc(C(N)=O)c4)coc23)cc1OC	nt	33	nt	38*
Cc1cc(N2CCN(S(=O)(=O)c3ccc4ccccc4c3)CC2)n2ncnc2n1	2	-2	-1	-8
CC(=S)/C=C1\Sc2ccccc2N1C	83*	1	18	-3
CCCCCc1cccc2[nH]cc(-c3ccccc3)c12	nt	-4	nt	2
Cc1ccsc1/C=N\NC(=O)CCc1c(C)n[nH]c1C	-1	-2	-5	-2
Cc1ncc(CO)c(CO)c1O	0	3	3	0
c1c2c(cc3sc(N4CCOCC4)nc13)OCO2	97*	2	-2	5
CCC1(C)OC(=O)NN(c2ccc(C)cc2)C1(C)O (centres undefined)	95*	-3	-2	4
SMILES	ALR H2O2 inh	GC-A act	HDAC3 inh	NPR2 activator
COCCNC(=O)CN1CCOc2ccccc21	nt	-2	11	-6
C(=N\Nc1nc2ccccc2[nH]1)/c1cccs1	99*	-3	4	-5
CN(C)c1ccc(CNS(=O)(=O)c2csc(C(N)=O)c2)cc1	93*	-5	-2	3
O=C(Nc1ccc(F)cc1)OC1CC2CC1[C@H]1CCCCN1[C@H]2Cc1ccccc1 (some centres undefined)	nt	-7	nt	-5
CCOC(=O)/C(=N/Nc1ccccc1OC)N1CCCc2ccccc21	71	-6	-13	-3
Nc1ccc2c(c1)N1CCN=C1S2	88*	-1	3	-6
Cn1cc(SCC(=O)Nc2ccc3c(c2)OCCO3)c2ccccc21	99*	-1	10	4
CN(C)c1ccc(NC(=O)COC(=O)Cn2nnc3ccccc32)cc1	99*	-6	-8	1
C=CCO[C@H]1CN(C(=O)OC)[C@@H]2C[C@H]1Oc1ccccc12	nt	-1	nt	-3
COc1ccc(Cn2nnc3c(=O)[nH]c(C(=O)NCCc4ccc(F)cc4)nc32)cc1OC	94*	-1	6	1
